Data as given in article PMC5540273 (PLoS ONE, 2017).

Legend:
Conditions in all cases: concentration: 1 μM,replicates: in singlicate; n = 1
[1] = test system: RPS6KA4(Kin.Dom.2-C-terminal)
[2] = test system: RPS6KA5(Kin.Dom.1-N-terminal)
[3] = test system: RPS6KA5(Kin.Dom.2-C-terminal)
[4] = test system: T1, RSK1(Kin.Dom.1-N-terminal)
T1 construct: gene RPS6KA1

[5] = test system: T2, RSK1(Kin.Dom.2-C-terminal)
T2 construct: gene RPS6KA1

[6] = test system: T3, RSK2(Kin.Dom.1-N-terminal)
T3 construct: gene RPS6KA3

[7] = test system: T4, RSK2(Kin.Dom.2-C-terminal)
T4 construct: gene RPS6KA3

[8] = test system: T5, RSK3(Kin.Dom.1-N-terminal)
T5 construct: gene RPS6KA2

[9] = test system: T6, RSK3(Kin.Dom.2-C-terminal)
T6 construct: gene RPS6KA2

[10] = test system: RPS6KA4(Kin.Dom.1-N-terminal)
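Note: KINOMEscan kinase panel screen.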

## C[C@@H]1CCN(C(=O)CC#N)C[C@@H]1N(C)c1ncnc2[nH]ccc12
[1]
  %Inh: 0%
[2]
  %Inh: 0%
[3]
  %Inh: 0%
[4]
  %Inh: 20%
[5]
  %Inh: 0%
[6]
  %Inh: 0%
[7]
  %Inh: 0%
[8]
  %Inh: 0%
[9]
  %Inh: 100%

## CN(C)CC(O)COc1ccc(Nc2nccc(-c3cnn4nc(N5CCOCC5)ccc34)n2)cc1 (centres unmarked) [GW767488]
[10]
  %Inh: 0%
[1]
  %Inh: 53%
[2]
  %Inh: 0%
[3]
  %Inh: 0%
[4]
  %Inh: 23%
[5]
  %Inh: 49%
[6]
  %Inh: 62%
[7]
  %Inh: 1%
[8]
  %Inh: 20%
[9]
  %Inh: 37%

## Cl.Oc1cc(-c2nc(-c3ccccc3)[nH]c2-c2ccncc2)ccc1Cl [SB-386023]
[10]
  %Inh: 0%
[1]
  %Inh: 13%
[2]
  %Inh: 1%
[3]
  %Inh: 0%
[4]
  %Inh: 4%
[5]
  %Inh: 23%
[6]
  %Inh: 0%
[7]
  %Inh: 0%
[8]
  %Inh: 0%
[9]
  %Inh: 0%

## C=CC(=O)Nc1cc2c(Nc3ccc(F)c(Cl)c3)ncnc2cc1OCCCN1CCOCC1 [GW781483]
[10]
  %Inh: 7%
[1]
  %Inh: 3%
[2]
  %Inh: 0%
[3]
  %Inh: 0%
[4]
  %Inh: 0%
[5]
  %Inh: 0%
[6]
  %Inh: 33%
[7]
  %Inh: 24%
[8]
  %Inh: 17%
[9]
  %Inh: 11%

## CCN(CC)CCCCNc1ncc2cc(-c3c(Cl)cccc3Cl)c(NC(=O)NC(C)(C)C)nc2n1
[10]
  %Inh: 0%
[1]
  %Inh: 16%
[2]
  %Inh: 8%
[3]
  %Inh: 0%
[4]
  %Inh: 0%
[5]
  %Inh: 13%
[6]
  %Inh: 0%
[7]
  %Inh: 0%
[8]
  %Inh: 0%
[9]
  %Inh: 14%

## C[C@@H](Oc1cc(-c2cnn(C3CCNCC3)c2)cnc1N)c1c(Cl)ccc(F)c1Cl
[10]
  %Inh: 0%
[1]
  %Inh: 3%
[2]
  %Inh: 0%
[3]
  %Inh: 0%
[4]
  %Inh: 14%
[5]
  %Inh: 17%
[6]
  %Inh: 13%
[7]
  %Inh: 0%
[8]
  %Inh: 14%
[9]
  %Inh: 20%

## C[C@H]1Oc2cc(cnc2N)-c2c(nn(C)c2C#N)CN(C)C(=O)c2ccc(F)cc21
[10]
  %Inh: 3%
[1]
  %Inh: 0%
[2]
  %Inh: 16%
[3]
  %Inh: 1%
[4]
  %Inh: 0%
[5]
  %Inh: 0%
[6]
  %Inh: 0%
[7]
  %Inh: 0%
[8]
  %Inh: 5%
[9]
  %Inh: 14%

## Cc1cc2cn[nH]c2cc1-c1cccc2c(N)c(C(N)=O)nnc12
[10]
  %Inh: 92.6%
[1]
  %Inh: 12%
[2]
  %Inh: 51%
[3]
  %Inh: 2%
[4]
  %Inh: 48%
[5]
  %Inh: 15%
[6]
  %Inh: 58%
[7]
  %Inh: 0%
[8]
  %Inh: 26%
[9]
  %Inh: 2%

## CCn1c(-c2nonc2N)nc2c(C#CC(C)(C)O)nc(OCCN)cc21.Cl.Cl [GSK902056]
[10]
  %Inh: 0%
[1]
  %Inh: 79%
[2]
  %Inh: 23%
[3]
  %Inh: 38%
[4]
  %Inh: 0%
[5]
  %Inh: 0%
[6]
  %Inh: 10%
[7]
  %Inh: 22%
[8]
  %Inh: 19%
[9]
  %Inh: 0%

## O=C(NCCCN1CCOC1=O)c1cnc(NCc2cc(Cl)ccc2Cl)nc1NC1CCCC1
[10]
  %Inh: 10%
[1]
  %Inh: 0%
[2]
  %Inh: 15%
[3]
  %Inh: 8%
[4]
  %Inh: 8%
[5]
  %Inh: 6%
[6]
  %Inh: 2%
[7]
  %Inh: 16%
[8]
  %Inh: 67%
[9]
  %Inh: 13%

## CC(C)Nc1cc(-c2ccc3c(N)n[nH]c3c2)nc(N)n1 [GSK2221681]
[10]
  %Inh: 0%
[1]
  %Inh: 88%
[2]
  %Inh: 0%
[3]
  %Inh: 68%
[4]
  %Inh: 28%
[5]
  %Inh: 0%
[6]
  %Inh: 8%
[7]
  %Inh: 19%
[8]
  %Inh: 18%
[9]
  %Inh: 12%

## Nc1nc(Nc2ccccc2)cc(-c2ccc3c(N)n[nH]c3c2)n1 [GSK2225749]
[10]
  %Inh: 0%
[1]
  %Inh: 51%
[2]
  %Inh: 15%
[3]
  %Inh: 17%
[4]
  %Inh: 0%
[5]
  %Inh: 0%
[6]
  %Inh: 20%
[7]
  %Inh: 22%
[8]
  %Inh: 7%
[9]
  %Inh: 4%

## NC(=O)c1cc(-c2ccccc2)cc2c(C3CCNCC3)c[nH]c12 [GSK301362]
[10]
  %Inh: 16%
[1]
  %Inh: 0%
[2]
  %Inh: 12%
[3]
  %Inh: 4%
[4]
  %Inh: 8%
[5]
  %Inh: 0%
[6]
  %Inh: 0%
[7]
  %Inh: 54%
[8]
  %Inh: 27%
[9]
  %Inh: 0%

## Cc1ccc2c(-c3ccncc3)c(-c3ccc(F)cc3)nn2c1.Cl [GW461484]
[10]
  %Inh: 18%
[1]
  %Inh: 0%
[2]
  %Inh: 0%
[3]
  %Inh: 15%
[4]
  %Inh: 0%
[5]
  %Inh: 52%
[6]
  %Inh: 0%
[7]
  %Inh: 1%
[8]
  %Inh: 1%
[9]
  %Inh: 0%

## CCN(CC)CCOc1ccc(Nc2ncc3cc(-c4c(Cl)cccc4Cl)c(=O)n(C)c3n2)cc1 [SB-601273]
[10]
  %Inh: 0%
[1]
  %Inh: 0%
[2]
  %Inh: 0%
[3]
  %Inh: 36%
[4]
  %Inh: 19%
[5]
  %Inh: 51%
[6]
  %Inh: 45%
[7]
  %Inh: 47%
[8]
  %Inh: 29%
[9]
  %Inh: 0%

## CNC(=O)c1ccccc1Sc1ccc2c(/C=C/c3ccccn3)n[nH]c2c1
[10]
  %Inh: 0%
[1]
  %Inh: 0%
[2]
  %Inh: 0%
[3]
  %Inh: 0%
[4]
  %Inh: 0%
[5]
  %Inh: 0%
[6]
  %Inh: 0%
[7]
  %Inh: 0%
[8]
  %Inh: 11%
[9]
  %Inh: 6%

## Cl.Cl.Nc1nc(-c2ccc3c(N)n[nH]c3c2)cc(N2CCCC(NC(=O)c3ccccc3)C2)n1 (centres unmarked) [GSK2286775]
[10]
  %Inh: 0%
[1]
  %Inh: 0%
[2]
  %Inh: 0%
[3]
  %Inh: 4%
[4]
  %Inh: 20%
[5]
  %Inh: 10%
[6]
  %Inh: 6%
[7]
  %Inh: 0%
[8]
  %Inh: 32%
[9]
  %Inh: 16%

## COc1ccc(C[C@@H](CN)NC(=O)c2cc(Br)c(-c3ccnc4[nH]ccc34)s2)cc1.Cl.Cl [GSK1389063]
[10]
  %Inh: 68%
[1]
  %Inh: 59%
[2]
  %Inh: 87%
[3]
  %Inh: 21%
[4]
  %Inh: 42%
[5]
  %Inh: 0%
[6]
  %Inh: 90.8%
[7]
  %Inh: 0%
[8]
  %Inh: 63%
[9]
  %Inh: 15%

## O=C(NCCNc1ccnc(NCc2ccc(F)cc2)n1)c1cc2ccccc2s1 [GSK1379944]
[10]
  %Inh: 28%
[1]
  %Inh: 0%
[2]
  %Inh: 24%
[3]
  %Inh: 0%
[4]
  %Inh: 11%
[5]
  %Inh: 0%
[6]
  %Inh: 0%
[7]
  %Inh: 18%
[8]
  %Inh: 20%
[9]
  %Inh: 0%

## Cc1n[nH]c2ccc(-c3cc(OC[C@@H](N)Cc4ccccc4)cnc3-c3ccoc3)cc12.O=C(O)C(F)(F)F.O=C(O)C(F)(F)F [GSK507358]
[10]
  %Inh: 0%
[1]
  %Inh: 0%
[2]
  %Inh: 42%
[3]
  %Inh: 1%
[4]
  %Inh: 4%
[5]
  %Inh: 0%
[6]
  %Inh: 17%
[7]
  %Inh: 0%
[8]
  %Inh: 12%
[9]
  %Inh: 16%

## Cc1occc1-c1nc(N)c(OC[C@@H](N)Cc2c[nH]c3ccccc23)cc1-c1cc2c(C)n[nH]c2cn1 [GSK1660450]
[10]
  %Inh: 7%
[1]
  %Inh: 0%
[2]
  %Inh: 72%
[3]
  %Inh: 0%
[4]
  %Inh: 26%
[5]
  %Inh: 18%
[6]
  %Inh: 98.1%
[7]
  %Inh: 24%
[8]
  %Inh: 87%
[9]
  %Inh: 0%

## CC(C)N1C(=O)Cc2cc(Nc3ncc(C(F)(F)F)c(NCc4cccc(S(C)(=O)=O)c4)n3)ccc21
[10]
  %Inh: 0%
[1]
  %Inh: 24%
[2]
  %Inh: 0%
[3]
  %Inh: 22%
[4]
  %Inh: 21%
[5]
  %Inh: 19%
[6]
  %Inh: 56%
[7]
  %Inh: 2%
[8]
  %Inh: 39%
[9]
  %Inh: 26%

## Cl.Cl.NC[C@H](CC1CCCCC1)NC(=O)c1cc(Br)c(-c2ccnc3[nH]ccc23)s1 [GSK1581427]
[10]
  %Inh: 56%
[1]
  %Inh: 5%
[2]
  %Inh: 50%
[3]
  %Inh: 13%
[4]
  %Inh: 26%
[5]
  %Inh: 64%
[6]
  %Inh: 49%
[7]
  %Inh: 5%
[8]
  %Inh: 38%
[9]
  %Inh: 0%

## Cc1ccc(-n2nc(C(C)(C)C)cc2NC(=O)Nc2ccc(OCCN3CCOCC3)c3ccccc23)cc1 [GW839464]
[10]
  %Inh: 23%
[1]
  %Inh: 0%
[2]
  %Inh: 2%
[3]
  %Inh: 18%
[4]
  %Inh: 100%
[5]
  %Inh: 0%
[6]
  %Inh: 0%
[7]
  %Inh: 0%
[8]
  %Inh: 54%
[9]
  %Inh: 4%

## CN(C)CCOc1ccc(-c2cc(-c3c[nH]nc3-c3ccccn3)ccn2)cc1 [GW835314]
[10]
  %Inh: 0%
[1]
  %Inh: 17%
[2]
  %Inh: 8%
[3]
  %Inh: 1%
[4]
  %Inh: 0%
[5]
  %Inh: 40%
[6]
  %Inh: 21%
[7]
  %Inh: 16%
[8]
  %Inh: 84%
[9]
  %Inh: 10%

## Cl.Cl.NC[C@H](Cc1ccc(C(F)(F)F)cc1)NC(=O)c1cc(Br)c(-c2ccnc3[nH]ccc23)s1 [GSK1487252]
[10]
  %Inh: 41%
[1]
  %Inh: 0%
[2]
  %Inh: 72%
[3]
  %Inh: 21%
[4]
  %Inh: 20%
[5]
  %Inh: 7%
[6]
  %Inh: 56%
[7]
  %Inh: 1%
[8]
  %Inh: 37%
[9]
  %Inh: 0%

## Cc1cc(C(=O)Nc2ccc(Oc3ccc4nc(NC(=O)C5CC5)cn4n3)cc2)nn1-c1ccccc1
[10]
  %Inh: 20%
[1]
  %Inh: 0%
[2]
  %Inh: 0%
[3]
  %Inh: 6%
[4]
  %Inh: 0%
[5]
  %Inh: 0%
[6]
  %Inh: 0%
[7]
  %Inh: 49%
[8]
  %Inh: 0%
[9]
  %Inh: 6%
